Assay outcomes (PubChem BioAssay)
Compounds with a hit are over-represented: about 9% of the library has one in this group of screens.
PLK1 PBD block – qHTS for Inhibitors of PLK1-PDB (polo-like kinase 1 - polo-box domain): Primary Screen; Plk1 PBD binding of FITC phosphopeptide, fluorescence polarization; Potency, µM, actives largely listed as inhibitors; hit rate 2.8% among 360,000; Serine/threonine-protein kinase PLK1 (Homo sapiens), P53350; also: series mostly up to about 57 µM; nearly all actives have a fitted effect of over 65% in size
Target sequence (P53350 whole entry, looked up, the tested form may be a part): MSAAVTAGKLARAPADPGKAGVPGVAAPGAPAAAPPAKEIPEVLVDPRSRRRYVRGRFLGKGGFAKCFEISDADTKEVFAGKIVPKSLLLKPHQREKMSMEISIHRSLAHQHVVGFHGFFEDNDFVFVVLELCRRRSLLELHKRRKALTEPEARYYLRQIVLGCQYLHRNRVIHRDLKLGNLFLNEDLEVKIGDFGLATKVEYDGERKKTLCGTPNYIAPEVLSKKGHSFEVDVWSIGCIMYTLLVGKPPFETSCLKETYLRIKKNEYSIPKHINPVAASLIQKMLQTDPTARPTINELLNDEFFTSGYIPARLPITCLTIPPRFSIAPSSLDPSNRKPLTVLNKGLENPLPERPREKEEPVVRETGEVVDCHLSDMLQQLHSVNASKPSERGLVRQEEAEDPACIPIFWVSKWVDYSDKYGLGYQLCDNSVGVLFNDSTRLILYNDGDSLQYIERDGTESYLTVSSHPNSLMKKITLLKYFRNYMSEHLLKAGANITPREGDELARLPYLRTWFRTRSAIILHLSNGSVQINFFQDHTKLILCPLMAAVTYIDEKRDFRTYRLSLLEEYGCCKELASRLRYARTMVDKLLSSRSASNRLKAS
BAZ2B block – qHTS Assay for Inhibitors of BAZ2B. Bromodomain adjacent to zinc finger domain protein 2B (Homo sapiens), Q9UIF8. AlphaScreen BAZ2B-H3K14Ac peptide displacement. Potency, µM (series often up to 114 µM), usual class: inhibitors. hit rate 4.4% among 360,000. AID 504333, 2011; also: nearly all actives have a fitted effect of over 60% in size
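Protein-peptide AlphaScreen: BAZ2B 50 nM, b-H3K14Ac 50 nM, 1x PBS pH 7.4 + 0.01% Tween-20. Preincubation 30 min RT; cpd 30 min RT (top 110 uM); beads 20 min RT, light-protected.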
G9a inh – qHTS Assay for Inhibitors of Histone Lysine Methyltransferase G9a; Histone-lysine N-methyltransferase EHMT2 (Homo sapiens), Q96KQ7; G9a H3K9 monomethylation, AlphaScreen, 2 h; Potency, µM (highest dose often 102 µM), most hits filed as inhibitors; hit rate 8.8% among 350,000; AID 504332, 2011; also: nearly all actives have a fitted effect of over 75% in size
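Enzyme 20 nM + cpd, 15 min RT; add b-H3K9 pep 500 nM / SAM 20 uM; 2 h RT; anti-H3K9me1 Ab 0.5 ug/mL + SA donor / anti-rabbit acceptor beads 20 ug/mL each, 10 min; AlphaScreen read.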
JMJD2A Tudor inh – qHTS Assay for Inhibitors of JMJD2A-Tudor Domain; AlphaScreen JMJD2A-Tudor / H3K4me3 peptide binding; Potency, µM (top dose mostly 114 µM), actives largely listed as inhibitors; hit rate 4.4% among 390,000; AID 504339, 2011; also: nearly all actives have a fitted effect of over 50% in size
HP1b chromo inh – HTS for Inhibitors of HP1-beta Chromodomain Interactions with Methylated Histone Tails | Chromobox protein homolog 1 (Homo sapiens), P83916 | AlphaScreen HP1-beta / biotin-H3K9me3 peptide binding | Potency, µM (top dose mostly 114 µM), most hits filed as inhibitors | hit rate 0.56% among 390,000; also: nearly all actives have a fitted effect of over 70% in size
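Compound inhibition of the preformed complex between 50 nM HP1-beta and 50 nM biotinylated H3K9me3 peptide was read by AlphaScreen. Buffer was PBS pH 7.4 with 0.01% Tween-20. Incubations ran 30 min at room temperature, with 10 ug/mL donor/acceptor beads.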
12-LOX inh – Primary qHTS assay for inhibitors of human arachidonate 12S-lipoxygenase (ALOX12): Round 2 | Potency, µM (highest dose often 108 µM), hits mostly inhibitors | Polyunsaturated fatty acid lipoxygenase ALOX12 (Homo sapiens), P18054 | hit rate 1.1% among 580,000 | purified 12hLO, xylenol orange hydroperoxide absorbance | AID 1671190, 2021
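Purified human 12hLO at 150 nM in 25 mM Hepes, 0.01% Triton X-100, pH 7.0, preincubated 15 min at room temperature with compound. Reaction started with 40 uM arachidonic acid, 30 min at room temperature. Hydroperoxide measured by Fe-xylenol orange, 573/405 nm absorbance ratio.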
Hits are given with their value; . = inactive; ? = inconclusive; / = no result given; [ ] = remark or other dose. Calls follow the shape of the dose curve; as a rule, active = well fitted curve in the direction sought with a large enough effect; inconclusive = small, poorly fitted or top-dose-only effect, or another doubt; inactive = no such curve, though single readings can be large; an effect the other way counts as inactive or inconclusive.

SMILES	PLK1 PBD block	BAZ2B block	G9a inh	JMJD2A Tudor inh	HP1b chromo inh	12-LOX inh
CCOc1ccc(/C=C2\SC(=S)N(CCC(=O)Nc3cccc(C(=O)O)c3)C2=O)cc1	?	50µM	79µM	35µM	?	?
CCCSc1nc(-c2ccccc2)[nH]c1S(=O)(=O)c1ccc(C)cc1	/	.	13µM	.	.	?
C=CCNCCCOc1ccc(Cl)cc1Br	.	.	?	10µM	.	?
N#Cc1ccc(-c2nc(C3CC(=O)N(c4ccc(F)cc4)C3)no2)cc1 (stereo not drawn)	/	/	/	/	/	10µM
CC(C)OCCCn1c(=O)c2ccccc2n2c(-c3ccccc3)nnc12	/	50µM	?	50µM	.	.
O=C(Cn1c(-c2cscn2)nc2ccccc21)Nc1ccc2ccccc2c1	.	.	.[12.7 µM]	?	.	.
CN(C)c1ccc(C=NNc2nc3c([nH]2)c(=O)n(C)c(=O)n3C)cc1	.	/	/	.	.	.
O=C(NCCc1ccc2c(c1)OCCO2)c1cc(F)cc(F)c1	.	.	?	.	.	.
CC(C)CCC(CCN1CCOCC1)c1ccc2c(c1)OCO2 (stereo not drawn)	.	?	44.7µM	3.16µM	.	?
Cc1cccc(C)c1NC(=O)CN(C)C(=O)CSCc1c(C)noc1C	.	.	.[12.7 µM]	.	.	.
O=C(COC(=O)c1ccc(Cl)nc1)Nc1cccc(S(=O)(=O)N2CCCCC2)c1	.	.	.[12.7 µM]	.	.	.
Cn1c(=O)c2c(nc(NC3CCCCC3)n2Cc2c(F)cccc2Cl)n(C)c1=O	/	/	/	/	/	.
Cc1c(P(=O)(c2ccccc2)c2ccccc2)c2ccccc2n1C	/	/	/	22µM	/	20µM
CC(C)(C)C1=CC(=O)C(N2CCOCC2)=CC1=O	.	50µM	?	.	?	?
CC(C)(C)c1nc(SCC(=O)NCc2ccco2)c2ccccc2n1	.	?	50.1µM	.	.	?
O=C(Nc1ccc(Cl)cc1)OCCn1nnnc1C(c1ccccc1Cl)N1CCOCC1 (stereo not drawn)	21.2µM	.	.	35.5µM	.	.
COc1ccc(NC(=O)COC(=O)/C=C/c2ccccc2[N+](=O)[O-])cc1OC	.	.	.	.	.	.
CCC(C(=O)Nc1nc(C)c(C)s1)c1ccccc1 (stereo not drawn)	.	50µM	.[0.501 µM]	.	.	.
Cc1ccc(-c2ccccc2NC(=O)CCl)o1	.	?	.	.	.	?
Cc1cc(C(=O)COC(=O)C2=NNC(=O)CC2)c(C)n1-c1cccc(C(F)(F)F)c1	.	?	?	?	.	.
COC(=O)CNC(=O)C(Cc1c[nH]c2ccccc12)NC(=O)Oc1ccccc1 (stereo not drawn)	.	0.708µM	/	.	.	.
CN1CCN(C(CNC(=O)C(=O)Nc2ccc3c(c2)OCO3)c2ccc(F)cc2)CC1 (stereo not drawn)	.	.	50µM	.	.	?
CCCn1nnc(NC(=O)c2ccc(OCC)c(Cl)c2)n1	.	.	.[12.7 µM]	.	.	.
O=C(N1CCOCC1)N1CCN(c2nc(-c3ccccc3)cs2)CC1	.	?	45µM	.	.	?
CCCCn1nc(C(=O)N(CC)CC(=O)Nc2c(F)cccc2F)c2ccccc2c1=O	.	.	.	.	.	.
SMILES	PLK1 PBD block	BAZ2B block	G9a inh	JMJD2A Tudor inh	HP1b chromo inh	12-LOX inh
CCc1ccc(NS(=O)(=O)c2ccc3oc(=O)c4ncn(CC)c4c3c2)cc1	/	?	10µM	.	.	?
c1cc(Nc2ncnc3sc4c(c23)CCC4)ccn1	.	.	.	.	.	.
Oc1ccccc1/C=N/n1c(COc2ccccc2)n[nH]c1=S	?	.	2.5µM	79µM	?	.
CCN(CC)CCN1C(=O)/C(=C\c2ccc(Cl)c([N+](=O)[O-])c2)SC1=Nc1ccc(OC)cc1	.	10µM	11.2µM	17.8µM	11.2µM	?
C=CCn1c(SCC(=O)N2CCCCCC2)nc2ccccc2c1=O	.	.	.	.	.	.
COc1ccc(C2(CNC(=O)c3cc(OC)c(OC)c(OC)c3)CCCC2)cc1OC	.	/	/	.	.	.
COc1ccc(C(=O)N(C)C2CCCN(Cc3ccccc3F)C2)cc1OC (stereo not drawn)	.	.	/	.	.	.
O=C1Cc2cc(S(=O)(=O)N3CCN(c4ccc(Br)cc4)CC3)ccc2N1	/	/	/	141µM	/	/
CSc1c[n+]2c(n1C)CCC2	.	.	?	32µM	.	45µM
COc1ccc(CN(C)C(=O)CNC(=O)c2sc3ccccc3c2Cl)c(OC)c1OC	.	/	/	89µM	.	.
O=C(COC(=O)CCN1C(=O)/C(=C\C=C\c2ccccc2)SC1=S)Nc1cc(F)ccc1F	.	20µM	?	40µM	?	?
CCn1c(N)c(C(=O)Nc2ccccc2C(=O)OC)sc1=S	11.9µM	?	?	.[11.4 µM]	?	?
CN1CCCN(C(=O)CNC(=O)c2ccccc2F)CC1	.	/	/	.	.	.
COc1cc(OC)cc(C(=O)Nc2ccc3nc4c(c(Nc5ccc(OC)c(OC)c5)c3c2)CCCC4)c1	/	10µM	18µM	?	?	?
O=C(CC1CCCCC1)Nc1ccccc1-c1ccccc1	.	.	.	.	.	.
Cc1ccccc1NC(=S)NC1CCCC1	.	.	.	.	.	?
COc1cc(C(c2c(C)[nH][nH]c2=O)c2c(C)[nH][nH]c2=O)ccc1OC(=O)c1cccc([N+](=O)[O-])c1	?	.	?	?	.	.
COCC(=O)N(c1ccc(C(C)C)cc1)C1C=CS(=O)(=O)C1 (stereo not drawn)	.	.	.[12.7 µM]	.	.	.
CC1CCc2c(sc(NC(=O)c3nc4ncccn4n3)c2C#N)C1 (stereo not drawn)	4.74µM	.	3.16µM	?	?	?
Nc1cc(=O)nc2cn[nH]n12	.	/	/	/	/	.
